This is an account of results in PubChem BioAssay (NCI).

About 83,000 compounds went through this panel and 20% of them were active in at least one assay; those are over-represented in the sample as a whole.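 For each line, cells grew in 96-well plates with the test compound present at a single concentration for 48 hours.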 A number with no mark means an inactive call. Calls of active or inactive are those of the source. The calls were made as follows: active = growth percent below 10; inactive = the rest.

What all share (assay): NCI-60 one-dose screen, 48 h (100 = growth as untreated, 0 = no growth, -100 = all killed)
One assay relates to K-562 leukemia. Particulars: 10 µM unless noted.
For another assay, the system named is MALME-3M melanoma. Particulars: 10 µM unless noted.
The next assay deals with MDA-MB-231 breast. Conditions: 10 µM unless noted.
Another assay has as its system RXF 393 renal. Conditions: 10 µM unless noted.
In a further assay the test system is SF-268 CNS. Particulars: 10 µM unless noted.
For the next assay, the system named is SF-295 CNS. Conditions: 10 µM unless noted.
Another assay relates to SF-539 CNS. Particulars: 10 µM unless noted.
In the next assay the test system is UACC-257 melanoma. Conditions: 10 µM unless noted.
The next assay concerns M14 melanoma. Conditions: 10 µM unless noted.
The next assay concerns HCT-15 colon. Conditions: 10 µM unless noted.
The next assay deals with HT29 colon. Particulars: 10 µM unless noted.
Another assay has as its system SNB-75 CNS. Particulars: 10 µM unless noted.
The subject of a further assay is SNB-19 CNS. Particulars: 10 µM unless noted.
A further assay concerns U251 CNS. Particulars: 10 µM unless noted.
A further assay has as its system PC-3 prostate. Particulars: 10 µM unless noted.
The next assay concerns SK-MEL-5 melanoma. Conditions: 10 µM unless noted.
The subject of the next assay is UACC-62 melanoma. Conditions: 10 µM unless noted.
In another assay the test system is LOX IMVI melanoma. Particulars: 10 µM unless noted.
The next assay relates to SK-MEL-28 melanoma. Particulars: 10 µM.
The next assay has as its system SK-MEL-2 melanoma. Conditions: 10 µM unless noted.

As for `O=C1NC(=S)NC(=O)C1=Cc1cn(Cc2cn(Cc3cccc4ccccc34)nn2)c2ccccc12`, the growth with K-562 leukemia was 121%; with MALME-3M melanoma, 86.5%; in the assay with MDA-MB-231 breast it was 87.6%; with RXF 393 renal, 84.6%; in the assay on SF-268 CNS, 95.4%; in the assay on SF-295 CNS, 98.4%. In addition, the growth was 96.3% with SF-539 CNS; 103% in the assay with UACC-257 melanoma; 95% in the assay with M14 melanoma; 100% in the assay on HCT-15 colon; 114% in the assay on HT29 colon; 79.4% in the assay with SNB-75 CNS. For the same compound, the growth with SNB-19 CNS is 97.9%; with U251 CNS, 102%; with PC-3 prostate it was 93.9%; in the assay on SK-MEL-5 melanoma, 93.9%; in the assay with UACC-62 melanoma, 88.3%; in the assay with LOX IMVI melanoma, 91.1%. The growth in the assay on SK-MEL-28 melanoma is 103%; with SK-MEL-2 melanoma it was 114%.
For `COc1ccc(Cn2cc(Cn3cc(C=C4C(=O)NC(=O)NC4=O)c4ccccc43)nn2)cc1`, the growth was 50.4% with K-562 leukemia; 85.5% with MALME-3M melanoma; -96.3% (active) in the assay on MDA-MB-231 breast; 77.9% in the assay with RXF 393 renal; 83.3% with SF-268 CNS; 77.1% in the assay with SF-295 CNS. In addition, the growth with SF-539 CNS was 88.3%; in the assay on UACC-257 melanoma, 96.4%; in the assay with M14 melanoma it was 82.4%; with HCT-15 colon it was 85.9%; with HT29 colon, 117%; in the assay with SNB-75 CNS, 78.1%. Besides, the growth in the assay on SNB-19 CNS was 90.4%; with U251 CNS, 92.3%; with PC-3 prostate, 84.8%; in the assay on SK-MEL-5 melanoma, 60.7%; in the assay with UACC-62 melanoma it was 64.6%; in the assay with LOX IMVI melanoma, 79.4%. In addition, the growth is 102% in the assay with SK-MEL-28 melanoma and 85.8% with SK-MEL-2 melanoma.
As for `N#C/C(=C1\SC(=O)CN1c1ccccc1)c1nc2ccccc2s1`, the growth in the assay with K-562 leukemia was 82.8%; in the assay on MALME-3M melanoma, 99.3%; in the assay on MDA-MB-231 breast it was 85.5%; with RXF 393 renal, 105%; with SF-268 CNS, 103%; with SF-295 CNS it was 84.2%. Moreover, the growth was 97.6% with SF-539 CNS; 97% in the assay with UACC-257 melanoma; 91.2% in the assay with M14 melanoma; 95.8% in the assay with HCT-15 colon; 108% with HT29 colon; 88.7% with SNB-75 CNS. Further, the growth with SNB-19 CNS is 94.3%; in the assay with U251 CNS, 91.9%; with PC-3 prostate, 92%; in the assay on SK-MEL-5 melanoma, 93.3%; in the assay on UACC-62 melanoma, 91.1%; with LOX IMVI melanoma, 88.3%. Also, the growth with SK-MEL-28 melanoma was 106%; in the assay on SK-MEL-2 melanoma it was 86.1%.
Regarding `O=Cc1c(OCc2cnnn2CC(=O)Nc2ccc(Cl)cc2)ccc2ccccc12`, the growth with K-562 leukemia is 98.6%; in the assay on MALME-3M melanoma it was 95.2%; with MDA-MB-231 breast it was 98%; with RXF 393 renal, 111%; in the assay on SF-268 CNS it was 99%; in the assay on SF-295 CNS, 104%. For the same compound, the growth in the assay with SF-539 CNS was 94.5%; with UACC-257 melanoma, 94.6%; with M14 melanoma, 100%; with HCT-15 colon, 101%; in the assay with HT29 colon, 107%; in the assay on SNB-75 CNS, 81.3%. The growth in the assay with SNB-19 CNS was 93.8%; with U251 CNS, 101%; in the assay with PC-3 prostate, 105%; with SK-MEL-5 melanoma it was 100%; with UACC-62 melanoma it was 87%; with LOX IMVI melanoma, 99.5%. Besides, the growth with SK-MEL-28 melanoma and in the assay with SK-MEL-2 melanoma was 102% in each case.
As to `CN1CCN(Cc2ccc(NC(=O)c3[nH]ncc3Nc3cc(OC4CCCC4)ncn3)cc2)CC1`, the growth with K-562 leukemia is 1.53% (active); in the assay with MALME-3M melanoma, 65.4%; in the assay on MDA-MB-231 breast, 23.8%; in the assay with RXF 393 renal it was -0.487% (active); in the assay with SF-268 CNS, 40.7%; with SF-295 CNS, 45.9%. The growth in the assay on SF-539 CNS was 30.3%; in the assay on UACC-257 melanoma it was 48.1%; with M14 melanoma, 19.9%; with HCT-15 colon, 12.9%; in the assay with HT29 colon, 14.3%; in the assay on SNB-75 CNS, 61.7%. Further, the growth in the assay on SNB-19 CNS is 59.8%; in the assay with U251 CNS it was 41.1%; in the assay on PC-3 prostate it was 8.34% (active); in the assay with SK-MEL-5 melanoma, 14.5%; with UACC-62 melanoma it was 29.2%; in the assay on LOX IMVI melanoma, 17.9%. Also, the growth with SK-MEL-28 melanoma was 53.1%; in the assay on SK-MEL-2 melanoma it was 49.4%.
On to `O=C(Cn1cc(COc2ncnc3c2cnn3-c2ccccc2)nn1)Nc1cccc2ccccc12`, for which the growth is 94.6% in the assay with K-562 leukemia; 93.6% in the assay on MALME-3M melanoma; 95% in the assay on MDA-MB-231 breast; 94.8% in the assay on RXF 393 renal; 92.6% in the assay on SF-268 CNS; 99.4% in the assay with SF-295 CNS. The growth with SF-539 CNS was 90%; in the assay on UACC-257 melanoma it was 95.9%; with M14 melanoma, 105%; in the assay with HCT-15 colon, 96.9%; in the assay with HT29 colon it was 102%; in the assay on SNB-75 CNS, 74.9%. The growth in the assay with SNB-19 CNS was 88.4%; in the assay on U251 CNS, 96.7%; with PC-3 prostate, 95.8%; in the assay with SK-MEL-5 melanoma it was 92.5%; in the assay on UACC-62 melanoma, 83.9%; in the assay with LOX IMVI melanoma, 97.5%. In addition, the growth was 100% in the assay on SK-MEL-28 melanoma and 113% in the assay on SK-MEL-2 melanoma.
Regarding `O=C(Nc1ccsc1C(=O)NC1CCCCC1)c1ccc(F)cc1`, the growth with K-562 leukemia is 88.5%; in the assay on MALME-3M melanoma it was 99.9%; in the assay on MDA-MB-231 breast it was 87.2%; with RXF 393 renal, 95.6%; in the assay on SF-268 CNS, 104%; in the assay with SF-295 CNS it was 110%. Further, the growth is 101% in the assay with SF-539 CNS; 114% with UACC-257 melanoma; 101% with M14 melanoma; 95.6% with HCT-15 colon; 92.9% with HT29 colon; 85.2% in the assay on SNB-75 CNS. Moreover, the growth with SNB-19 CNS is 98.8%; in the assay with U251 CNS it was 101%; with PC-3 prostate, 67.9%; in the assay on SK-MEL-5 melanoma it was 105%; with UACC-62 melanoma, 103%; in the assay with LOX IMVI melanoma, 97.7%. Moreover, the growth is 96.4% with SK-MEL-28 melanoma and 121% with SK-MEL-2 melanoma.
